Only some compounds are listed: those with a hit (about 11% of all), similar ones and a draw of the others.
Vaccinia mCherry: vaccinia inhibition (mCherry reporter); Potency, µM (top dose mostly 36.5 µM), without a hit: at the highest dose activity change, negative = inhibition, usual class: inhibitors; Vaccinia virus mCherry reporter infection, fluorescence; AID 720579; 0.63% of 310,000 active; calls by dose curve; tested in A549 cells; further: on the % scale 0 is the no-effect control and ±100 the full control effect; nearly all actives have a fitted effect of over 35% in size
VACV Venus inh: vaccinia inhibition (Venus reporter); Vaccinia virus Venus reporter expression, fluorescence; Potency, µM (series often up to 36.5 µM), for inactives: at the top dose activity change, negative = inhibition, most hits filed as inhibitors; 0.46% of 330,000 active; AID 720580; calls by dose curve; tested in A549 cells; further: on the % scale 0 is the no-effect control and ±100 the full control effect; nearly all actives have a fitted effect of over 30% in size
Pf growth 96h: P. falciparum growth inhibition at 96 hour, primary screen for plastid delayed-death inhibitors | P. falciparum luciferase reporter growth, 96 h | Potency, µM (top dose mostly 28.7 µM), without a hit: top-dose activity change, negative = inhibition, usual class: inhibitors | 6.9% of 320,000 active; further: on the % scale 0 is the no-effect control and ±100 the full control effect
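96 h incubation, 37 C, 5% CO2, of luciferase-reporter P. falciparum-infected RBCs (2% hematocrit, 0.05% parasitemia final) with test compounds; endpoint luminescence.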
NS1 function inh: inhibitors of influenza NS1 protein function. 0.4% of 270,000 active. Potency, µM (titrated, usually from 46.1 µM), for inactives: top-dose activity, positive = more growth; calls by dose curve; further: actives are rising curves; nearly all actives have a fitted effect of over 50% in size
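Growth recovery, yeast-based: influenza A NS1 expressed in S. cerevisiae causes slow growth, and suppressors are detected by OD600. The parent strain without NS1 is used as positive control.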
HCV inhibitor: HCV inhibition; Huh7.5.1 HCVcc-Cre infection, luciferase reporter, 44 h; Potency, µM (series often up to 41.8 µM), without a hit: at the top dose activity change, negative = inhibition, hits mostly inhibitors; 3.4% of 340,000 active; AID 651820; further: on the % scale 0 is the no-effect control and ±100 the full control effect
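Cells seeded at 1,000/well and cultured 4 h, then compounds added followed by HCVcc-Cre virus (~0.5 moi). After 44 h further culture, luciferase substrate was added, plates held 15 min at room temperature, and luminescence read for 15 sec.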
Pf growth 48h: P. falciparum growth inhibition at 48 hours (one generation); P. falciparum luciferase growth in erythrocytes, 48 h; Potency, µM (highest dose often 28.7 µM), for the others: top-dose activity change, negative = inhibition, most hits filed as inhibitors; 5.9% of 310,000 active; further: on the % scale 0 is the no-effect control and ±100 the full control effect
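Growth was read as firefly luciferase luminescence after a 48 h, 37 C, 5% CO2 exposure of compounds to reporter-bearing P. falciparum cultures (0.1% parasitemia, 2% hematocrit final) in Albumax-supplemented RPMI 1640.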
Numbers without * were called inactive; i = inactive; ? = inconclusive; . = not tested or not shown; ! = a repeat was not active; [ ] = remark or other dose. Unless noted, the call rests on the fitted dose curve; in most records, active means well fitted inhibition curve with a large enough effect; inconclusive means small, poorly fitted or top-dose-only effect, or another doubt; inactive means no such curve, though single readings can be large or run the other way. Potency means the concentration at half of the fitted maximal effect.

SMILES | Vaccinia mCherry | VACV Venus inh | Pf growth 96h | NS1 function inh | HCV inhibitor | Pf growth 48h
COc1ccc2c(c1)C(=O)C(=O)N2CCS(=O)(=O)c1ccccc1 | . | . | ? | 0.8% | 22.8% | -9.7%
COc1ccc(-n2nc(C(=O)NCC(=O)NCCCN3CC(C)CC(C)C3)c3ccccc3c2=O)cc1Cl (configuration not stated) | -9.5% | -3.5% | 28.8% | -5.3% | ? | 6.57µM*
Cc1ccc(CN2CCNC(=O)C2CC(=O)N(C)Cc2cnccn2)cc1 (configuration not stated) | . | . | 13.1µM* | -3.4% | 4.9% | 27.7%
C=C(C)C1Cc2nc(N)nc(C)c2C1 (configuration not stated) | . | . | 1.3% | -7.5% | 4.1% | 50.3%
O=C(CSc1cn(Cc2ccccc2)c2ccccc12)NCc1ccc(F)cc1 | -11.1% | -14.5% | 9.28µM* | 17.2% | 2.4%[8.37 µM] | ?
COC(=O)N/N=C/c1ccc([N+](=O)[O-])o1 | . | . | 11.7µM* | -7.8% | -5.8% | 13.1µM*
CCCn1c(NC(=O)c2ccc(Br)cc2)nc2ccccc21 | -2.6% | -14.9% | 2.94µM* | 1.7% | 20.4% | .
CC(NC(=O)c1ccccc1NC(=O)c1ccncc1)c1ccccc1 (configuration not stated) | -11.4% | -28.8% | 0.8% | -1.5% | -3.5% | ?
Cc1cccc(N(C(=O)c2snc(C(N)=O)c2N)C(C(=O)NC2CCCC2)c2ccc(C)o2)c1 (configuration not stated) | -8.2% | -15.9% | 27.9% | 12.8% | ? | 8.28µM*
CN(CC(=O)NC1CCCCCC1)S(=O)(=O)c1ccc(Br)cc1 | i | -8.5% | 4.7% | 2.7% | . | 0.7%
Cc1ccc(C(C(=O)NC2CCCCC2)N(Cc2ccco2)C(=O)Cn2cnc3ccccc32)cc1 (configuration not stated) | -25.5% | -19.1% | -7.8% | 6.6% | -5.0% | 11.7µM*
COC(=O)C1=C(c2ccc(-c3ccccc3)c(F)c2)C[C@@H]2CC[C@H]1N2C(=O)NCCO | ? | -25.4% | -25.3% | . | ? | ?
COc1ccc(S(=O)(=O)N2CCCCCC2)cc1C(=O)Nc1cc(C)ccn1 | . | . | 10.4µM* | . | 0.5% | 9.28µM*
CSCC[C@H](NC(=O)C1=NN(c2c(F)c(F)cc(F)c2F)C(=O)CC1)c1nc2ccccc2[nH]1 | -13.4% | -10.1% | ? | 5.9% | -0.7% | ?
O=C1CCSc2ccc(Cl)cc2N1Cc1ccccc1 | . | -16.9% | 14.4% | 2.2% | 20.0% | 8.4%
COc1ccccc1Nc1ncccc1C(=O)O | i | -11.3% | 9.28µM* | -12.7% | 21.1% | 11.2%
COc1ccc(C2CC(c3ccc(Br)cc3)=NN2C(=O)CN2CCCC2)cc1 (configuration not stated) | -8.2%[7.34 µM] | -9.6%[7.34 µM] | -20.3% | -0.4% | 10µM* | ?
Cc1cc(C)c(C)c(S(=O)(=O)NCc2ccc(C(=O)N3CCOCC3)cc2)c1C | -2.9% | -22.3% | 42.7% | -1.2% | 5.2% | 8.28µM*
CCC1=C(OC(=O)N(CC)CC)N2C(=O)OC(=NCCc3c[nH]c4ccccc34)[C@]2(Cc2ccccc2)[C@H]2C1=CC[C@H]1C(=O)N(C)C(=O)[C@H]12 | -5.8% | ? | 11.7µM* | -17.3% | -28.7% | 10.4µM*
COc1cc2c(cc1OC)CN(c1ccc([N+](=O)[O-])cc1C#N)CC2 | -12.0% | -19.4% | 14.7µM* | 6.2% | ? | -6.7%
COc1ccc(N2C3=C(C(=O)CC(C)(C)C3)C(c3cnn(C)c3)C3=C2CC(C)(C)CC3=O)cc1 | -13.9% | -6.2% | 4.15µM* | 1.5% | 14.6% | 7.38µM*
O=C(Cc1ccc(Br)cc1)Nc1cccc(S(=O)(=O)N2CCCCC2)c1 | -27.4% | ? | . | . | . | .
COc1ccccc1CCC(=O)N(C)C1CCCN(Cc2ccccc2F)C1 (configuration not stated) | . | . | 10.4µM* | 0.5% | -26.4% | -1.8%
Cc1occc1-c1nnc(SCC(=O)N2CCCc3ccccc32)n1Cc1ccco1 | -12.2% | -3.0% | ? | -43.1% | 20.9% | ?
COc1ccccc1C1=CC(=O)C[C@H](c2ccc(Cl)cc2)C1 | ? | ? | ? | . | ? | 7.38µM*
SMILES | Vaccinia mCherry | VACV Venus inh | Pf growth 96h | NS1 function inh | HCV inhibitor | Pf growth 48h
CN(C)c1ccc(N=Nc2ccccc2C(=O)OCC(=O)N(C)c2ccccc2)cc1 | . | . | ? | 17.7% | ? | 13.1µM*
CCOC(=O)Cn1c(=NC(=O)c2ccc([N+](=O)[O-])s2)sc2ccccc21 | -3.5% | -24.6% | 3.7µM* | -33.9% | 6.5% | 9.28µM*
CC(=O)N1CCN(c2ccc(NC(=O)C(C)Oc3ccc(Cl)cc3Cl)cc2)CC1 (configuration not stated) | -17.8% | -8.4% | ? | 0.1% | -6.1% | .
N#Cc1cc2cc3ccccc3nc2n2c(=O)c3ccccc3nc12 | i | -11.4% | ? | . | 7.2% | -15.8%
Cn1c2ccccc2c(=O)c2c(=O)n(C3CCCCC3)c(-c3ccco3)nc21 | -7.8% | -15.2% | 4.15µM* | 8.1% | ? | 4.65µM*
COc1cccc(OCCNC(=O)c2ccc(C)cc2)c1 | -13.6% | -6.0% | 32.8% | -6.9% | 1.5% | 29.3%
CC(=O)NC1(c2ccccc2)CCN(Cc2nnnn2C(C)(C)C)CC1 | -15.3% | -13.7% | 11.7µM* | -0.2% | -11.5% | 5.3%
CCn1cc(C(=O)N[C@@H](CCSC)C(=O)NCCOC)c(=O)c2cc3c(cc21)OCO3 | -11.0% | -7.1% | 11.7µM* | -0.8% | 10.2% | ?
CCN1CCN(c2ccc(S(=O)(=O)N3CCOCC3)cc2NC(=O)/C=C/c2ccc(OC)cc2OC)CC1 | -11.2% | -21.0% | ? | . | 7.5% | 10.4µM*
N#Cc1cnn(-c2cc(Cl)ccc2Cl)c1N | -3.9% | -13.5% | . | . | . | .
COc1ccc(CS(=O)c2nc(C)cc(C)c2S(C)(=O)=O)cc1 (configuration not stated) | -8.1% | -1.0% | 29.8% | . | -2.2% | 11.7µM*
COc1ccc(N(CC(=O)NCc2ccc(C)cc2)S(=O)(=O)c2ccccc2[N+](=O)[O-])c(OC)c1 | ? | -15.9% | 0.0% | 12.0% | -43.6% | ?
CCCN1CCC(=O)N([C@H](CSc2ccc(OC)cc2)Cc2ccccc2)CC1 | -7.6% | ? | 2.94µM* | 6.6% | -4.8% | 10.4µM*
O=C(C1CCCN(S(=O)(=O)c2ccc(Br)s2)C1)N1CCN(c2cccc(Cl)c2)CC1 (configuration not stated) | -26.9% | -18.5% | . | . | . | .

Screening data deposited in PubChem BioAssay by National Center for Advancing Translational Sciences (NCATS).
